Data taken from ChEMBL document CHEMBL3988442, “University of Dundee, Small-Polar-MMV Screening Library” (2021).
The campaign covered roughly 48,000 compounds. About 13,000 (27%) showed an effect of 50% or more. The list shows a part of the results.

System: Wolbachia pipientis
Assay: Anti-Wolbachia Cell-Based Screen
Assay type: functional
Parameters: scale not given: in the data most compounds retested in dose-response had high values
Conditions: 5 µM

Compound	Percent Effect [%]
CC(C)Cc1cc(C(=O)NCC2CCCN(c3ccccn3)C2)on1 (stereo unspecified)	8.718
CCc1nnc2ccc(NCC3(N4CCCCC4)CCOCC3)nn12	-22.71
COc1ccc(CN(C)C(=O)CCc2c(C)nc(C)[nH]c2=O)cc1OC	10.21
CN(C)CCNc1ncccc1CNC(=O)Nc1cc(F)cc(F)c1	-8.67
CNc1cc(CCNC(=O)c2cccnc2)nc(-c2ccncc2)n1	-9.73
CCCc1noc(CS(=O)(=O)c2cccc(OC)c2)n1	19.11
CCc1nnc2n1CCN(C(=O)c1ccc3nc(C)c(C)nc3c1)C2	6.266
CCOC(=O)c1coc(N2CCC(C(O)CC(C)C)CC2)n1 (stereo unspecified)	-3.785
Cc1noc([C@@]23CCO[C@@H]2CCN(C(=O)c2cc(C)on2)C3)n1	4.569
CC(C)(CNCc1ccc(OCc2cscn2)cc1)C(N)=O.Cl	0.3922
O=C(CCNC(=O)C1CCCC1)NCc1cccnc1-n1cncn1	-1.584
CCN1CCC(=O)N(C)Cc2cc(F)ccc21	110.2
CCc1c(C)nc2cc(C3CCN(Cc4cccnc4)C3)nn2c1O (stereo unspecified)	85.92
CCc1ccccc1OC1CN(C(=O)c2sccc2N)C1	9.804
Cc1n[nH]c(C)c1NC(=O)CN1CCn2c(nnc2C(C)C)C1	-1.446
Cc1ccc(-c2cn[nH]c2C2CCCN(c3cnccn3)C2)cc1 (stereo unspecified)	-26.5
CCCS(=O)(=O)N1CCC2(CCC(=O)N(Cc3ccccc3)C2)CC1	-5.429
OC1(CN2CCOC(CNc3cccnn3)C2)CCCCC1 (stereo unspecified)	90.58
Cc1ccc(-c2ncc(CN3CCN(S(N)(=O)=O)CC3)s2)o1	2.671
O=C(c1ccc(Cl)c(Cl)c1)N1CCCC(n2cncn2)C1 (stereo unspecified)	3.266
Cc1ccc(CN2CCOCC3(C2)CN(c2ccc(C)s2)C(=O)CO3)o1.O=C(O)C(F)(F)F (stereo unspecified)	3.651
CC(C)NC(=O)N1CCCn2cnc(CN3CCCC3=O)c2C1	81.15
Cc1cnc(NS(=O)(=O)c2cccc(C#N)c2)s1	-4.999
CC(=O)Nc1ccc(Oc2ccc3c(c2)OCO3)nc1	99.6
CC(C)C(=O)N1CCCC1c1nc(N(C)C)ncc1-c1ccc(Cl)cc1 (stereo unspecified)	126.5
CCN1CC(C(=O)NCCCc2nc(C)c(C)s2)CC1=O (stereo unspecified)	-10.95

Compound	Percent Effect [%]
CC(=O)NC[C@]1(O)CCN(C(=O)c2ccc(F)c(Cl)c2)C[C@H]1O	117.5
CC(C)c1nc(CN(C)C(=O)c2cn3ccsc3n2)cs1	97.44
N#Cc1ccc(NCCCN2C(=O)COc3ccccc32)nc1	-5.647
CN(Cc1cc(F)ccc1C#N)CC(C)(CO)CO	8.99
CCOCCOc1ccccc1C(=O)N1CCCC(c2ncc[nH]2)C1 (stereo unspecified)	-24.68
Cc1nc(CO[C@H]2CN(C(=O)c3ccc[nH]3)[C@@H]3COC[C@H]23)cs1.O=C(O)C(F)(F)F	-0.1564
COc1ccc(-c2n[nH]cc2CN(C)CCc2scnc2C)c(F)c1	-15.83
O=C(NC[C@H]1OC[C@@H](NC(=O)C2CCCC2)[C@@H]1O)c1ccncc1	0
COC(C)c1noc(CN(C)c2nccnc2C#N)n1 (stereo unspecified)	3.907
Cc1cccc(-n2cnc(Cl)c2C(=O)O)c1	93.89
O=C(Cc1cccc(F)c1)NCCNCc1cccc(O)c1	-5.303
OCC1(CCOc2ccccc2)CCN(c2ccc(Cl)cn2)CC1	-3.583
O=C(NCc1cccnc1N1CCCCC1)c1ccc2cc[nH]c2c1	88.22
Cc1nn(C)c(Cl)c1C1CCCN1Cc1ccccn1 (stereo unspecified)	85.99
Cc1ccnc(CC(C)N(C)c2cc(C3CCNCC3)nc(C)n2)c1 (stereo unspecified)	6.994
c1cnnc(N2CCCC2CNCc2cnc(N3CCCC3)nc2)c1 (stereo unspecified)	-1.846
COC(=O)c1ccc(F)c(Cn2nc(C)cc2C)c1	-3.045
Cn1cc(N2CCCC(Oc3ccc(F)cc3Cl)C2=O)cn1 (stereo unspecified)	5.607
CCc1c(C(=O)O)nnn1-c1cc(C)cc(C)c1	90.67
O=C(NC[C@H]1OC[C@@H](NC2CCCCC2)[C@@H]1O)Nc1ccccc1	2.791
CN(Cc1nnc2n1CCC2)C(=O)NCCc1ccc2c(c1)OCO2	2.683
O=c1cc(-c2cccnc2)nc(-c2ccc(CN3CC[C@H](O)C3)cc2)[nH]1	-0.3576
COCCNC(=O)Cn1c(-c2ccc(F)cc2)nc(C)c(CCO)c1=O	103.8
Cc1nn(C)cc1-c1ccnc(N(C)Cc2ccc(F)cc2)n1	21.27
CCCc1nc(N2Cc3cnn(Cc4ccc(F)cc4)c3C2)no1	5.743
CCN1CCN(C2CCN(C(C(N)=O)c3ccccc3)CC2)C1=O (stereo unspecified)	-3.87

Compound	Percent Effect [%]
COc1cc(C)ccc1OCCC(=O)N1CCCC1Cn1cccn1 (stereo unspecified)	6.133
COCCc1noc(CN2CCCC2Cn2cc(C)cn2)n1 (stereo unspecified)	0.3604
Cc1cncnc1C1CCN(CCO)CC1	125.7
Cc1c(CNS(=O)(=O)c2cccc(COC(C)C)c2)cnn1C	-15.21
O=C(NCCN1CCOCC1)c1cc(COc2ccccc2F)[nH]n1	-10.47
CCOc1ccc(Cl)c(C(=O)NC(Cc2ccccc2)C(N)=O)n1 (stereo unspecified)	-4.15
CC(NC(=O)c1ccc2c(c1)COC2)c1cccc(N2CCOC2=O)c1 (stereo unspecified)	-4.788
Cc1ccc2oc(=O)n(CCC(=O)N3CCCC4(CNC(=O)O4)C3)c2c1 (stereo unspecified)	-2.854
CCn1c(CN(C)C)nnc1C1CCN(c2nccc(NC)n2)CC1	-2.442
CC(=O)Nc1nc(C(=O)N2CCCC(n3nc(C)cc3C)C2)cs1 (stereo unspecified)	-2.313
CCn1nc(C)c2c1cnn2CC(=O)NC(C)c1cccc(OC)c1 (stereo unspecified)	108.9
CCC1CN(Cc2nnc(C3CC3)o2)CCN1CCOC (stereo unspecified)	-15.54
CCCn1[nH]cc/c1=N\C(=O)CN1CCCC1Cn1cccn1 (stereo unspecified)	-1.433
CCCSCC(=O)N1CCCC2(CCC(=O)N(CCc3c[nH]cn3)C2)C1 (stereo unspecified)	0.3412
CCc1c(C)nc2cc(C3CCN(Cc4cccc(F)c4)C3)nn2c1O (stereo unspecified)	98.22
Cc1nccn1-c1ccc(C(C)NCCC(C)C)cc1 (stereo unspecified)	-1.351
CCn1cnnc1CN(C)Cc1c[nH]nc1-c1ccc(F)cc1	6.499
C[S+]([O-])c1nncn1CC(=O)c1ccc2c(c1)CCC2 (stereo unspecified)	-5.964
CCc1[nH]c2c(CNC(=O)C3CCC(=O)NC3)cc(C)cc2c1C (stereo unspecified)	-3.367
Cc1ccc(-c2nnc(CN3CCN(c4ccccn4)CC3)o2)cc1	118.2
CNC(=O)CCc1cc(C)nc(C2CCCN2)n1 (stereo unspecified)	-4.947
CC(C)CNC(=O)[C@H]1CCS(=O)(=O)[C@@H]2CN(c3ncccn3)C[C@H]12	91.22
CC1(C)Cc2c(cnn2-c2cccc(F)c2)C(NC2CCSCC2)C1 (stereo unspecified)	7.076
Cc1cccc(Oc2ccccc2CNC(=O)C2CCNC(=O)C2)c1 (stereo unspecified)	104.5
O=C1CCNc2ccc(F)cc2CN1Cc1ccccc1	102.2
CNC(=O)c1ccc(C(=O)N2CCCC2c2cnn(C)c2)cn1 (stereo unspecified)	5.729

Compound	Percent Effect [%]
CC(C)CSc1ccc(-n2cccn2)nn1	-15.59
OCC1(CNC2CCc3cc4c(cc32)OCCO4)CC1 (stereo unspecified)	-8.17
Cn1cc(C(=O)N2CCCC(Cc3nccs3)C2)cn1 (stereo unspecified)	-5.021
COCC(=O)N1CCN(C(C)C(=O)NC(C)C)CC1 (stereo unspecified)	2.538
CS(=O)(=O)c1nccn1Cc1ccc(F)cc1Cl	-6.222
COC(=O)C(NC(=O)c1cc(F)cc(F)c1)c1cccnc1 (stereo unspecified)	7.008
Cc1cccc(CN2C[C@@H]3CN(C(=O)c4ccsc4)C[C@@H]3C2=O)n1.O=C(O)C(F)(F)F	-3.63
COc1ccccc1CNC(=O)C(C)N1CC(n2nc(C)cc2C)C1 (stereo unspecified)	-6.868
CC(C)(C)OC(=O)N1CCCN(Cc2ccon2)c2ccccc21	7.757
CC(NC(=O)CN1C=Nc2ccccc2S1(=O)=O)c1ccccc1 (stereo unspecified)	1.961
CCN(C(=O)COC)C(c1cccnc1)c1cc(C)cc(C)c1 (stereo unspecified)	20.72
CC(=O)c1cccc(OCCCC(=O)N(C)CCc2ccncc2)c1	5.185
COCCN(Cc1ccccc1C)c1nc(C)nc2oc(C)nc12	9.543
Cc1ccc(N2CCCc3sc(C(=O)NCC4CCCO4)nc32)nn1 (stereo unspecified)	101.4
C[C@@H]1CN(C(=O)CCN2CCCC2)CC[C@@]1(O)C1CCC1	-5.805
CCS(=O)(=O)NCC1Cn2nnc(-c3ccccc3)c2CO1 (stereo unspecified)	4.629
O=C(NC1CC1)c1ccc(SCc2cscn2)cc1	-37.4
Cc1[nH]ccc1C(=O)N1CCCC(c2ccc(C(=O)O)cc2)C1 (stereo unspecified)	104
COCCO[C@H]1CCN(Cc2ccsc2)[C@H]1Cc1cccnc1.O=C(O)C(F)(F)F.O=C(O)C(F)(F)F	103.2
COc1ncccc1NC(=O)N(CC(C)C)C1CC1	114.6
CN1CCC(N(C)C[C@H]2CC[C@@H](Cc3ccc4occc4c3)O2)CC1	-18.26
COc1cc(C(=O)NCCc2ccc(Cl)cc2)on1	-4.303
CCOc1ccccc1-n1c(C2CCC2)n[nH]c1=O	114.1
